# From PubChem BioAssay (NCI)
# This is part of a sample that, as a whole, favours compounds with a hit. Of some 83,000 tested, about 20% had one in any assay.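 Assay: single dose, 48 h. Readout: percent growth (0 = no net growth; negative = cell death). Active: <10.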 A number with no mark means an inactive call. The source made the active and inactive calls.
# Experiments:
# Test in all cases: NCI-60 one-dose screen, 48 h (100 = growth as untreated, 0 = no growth, -100 = all killed)
# Details in all cases: 10 µM unless noted
# SK-MEL-2 melanoma = tested on: SK-MEL-2 melanoma
# EKVX NSCLC = tested on: EKVX NSCLC
# SN12C renal = tested on: SN12C renal
# UO-31 renal = tested on: UO-31 renal
# TK-10 renal = tested on: TK-10 renal
# ACHN renal = tested on: ACHN renal
# A498 renal = tested on: A498 renal
# CCRF-CEM leukemia = tested on: CCRF-CEM leukemia
# MOLT-4 leukemia = tested on: MOLT-4 leukemia
# SR leukemia = tested on: SR leukemia
# RPMI-8226 leukemia = tested on: RPMI-8226 leukemia
# OVCAR-8 ovarian = tested on: OVCAR-8 ovarian
# OVCAR-5 ovarian = tested on: OVCAR-5 ovarian
# OVCAR-4 ovarian = tested on: OVCAR-4 ovarian
# SK-OV-3 ovarian = tested on: SK-OV-3 ovarian
# IGROV1 ovarian = tested on: IGROV1 ovarian
# OVCAR-3 ovarian = tested on: OVCAR-3 ovarian
# HS 578T breast = tested on: HS 578T breast
# NCI/ADR-RES ovarian = tested on: NCI/ADR-RES ovarian
# CAKI-1 renal = tested on: CAKI-1 renal
Structure (SMILES),growth (SK-MEL-2 melanoma),growth (EKVX NSCLC),growth (SN12C renal),growth (UO-31 renal),growth (TK-10 renal),growth (ACHN renal),growth (A498 renal),growth (CCRF-CEM leukemia),growth (MOLT-4 leukemia),growth (SR leukemia),growth (RPMI-8226 leukemia),growth (OVCAR-8 ovarian),growth (OVCAR-5 ovarian),growth (OVCAR-4 ovarian),growth (SK-OV-3 ovarian),growth (IGROV1 ovarian),growth (OVCAR-3 ovarian),growth (HS 578T breast),growth (NCI/ADR-RES ovarian),growth (CAKI-1 renal)
CC[N+](CC)=c1sc2c(s1)C(c1ccc(Cl)cc1)Oc1ccc(Cl)cc1-2 (configuration not stated),-31.3% (active),16.4%,5.19% (active),70.5%,44%,88.5%,28.6%,-17% (active),-10.1% (active),14.8%,-31.4% (active),10.7%,15.1%,9.29% (active),-6.15% (active),9.22% (active),1.97% (active),18.3%,88.9%,
O=C1c2ccccc2OC=C(c2ccccc2)N1CCCCNc1ccc(S(=O)(=O)Nc2ncccn2)cc1,99.1%,90%,99.1%,85.7%,96.6%,100%,80.2%,75.6%,85.3%,78.9%,83.2%,92.2%,105%,106%,96.6%,104%,104%,92.8%,98.6%,
COc1cc(-c2nn(-c3ccc(C)cc3)cc2C(=O)O)ccc1O,93.5%,88.3%,99.8%,74.7%,133%,97.5%,110%,97.5%,83.2%,85.3%,90.9%,98.9%,113%,109%,94%,94.2%,93.4%,,94.5%,
O=C(Cc1ccc(/C=C/C(=O)c2ncc[nH]2)cc1)Nc1ccc(F)cc1,79.1%,34.8%,17.4%,17.2%,35.9%,46.4%,66.9%,2.63% (active),14.7%,-2.77% (active),-17.9% (active),-6.92% (active),49.1%,36.6%,52%,39%,2.36% (active),35.4%,14.5%,
CSc1ccc(SC2c3ccc(C)cc3Oc3nc(N)c(C#N)c(N)c32)cc1 (configuration not stated),-58.9% (active),-48.6% (active),-98% (active),-99.2% (active),-97% (active),-96.6% (active),4.22% (active),-37% (active),-17.9% (active),-22.9% (active),-38% (active),-92% (active),-80.8% (active),-94.8% (active),15.1%,-86.2% (active),-94.7% (active),,-18.6% (active),
Clc1ccc2nc3nc4ccc[nH]c4cc3c2c1,88.5%,68.2%,90.8%,78.4%,43.1%,85.9%,109%,71.4%,80.5%,39.6%,65.5%,87.4%,127%,49.2%,98.1%,52.9%,83.1%,92.2%,88.3%,
COc1ccc(N=Nc2nccs2)c(O)c1,64.2%,30.9%,50.3%,13.1%,51.3%,18.4%,86.5%,4.6% (active),4.68% (active),11.5%,21.6%,20.2%,87.2%,22.4%,52.4%,25%,33.1%,85.3%,14.4%,
O=[N+]([O-])c1ccccc1/C=N\NC(=S)N/N=C/c1ccccc1[N+](=O)[O-],56.6%,70.5%,86.3%,27.4%,46.8%,78.8%,,82.7%,,19%,87.3%,102%,,98.9%,69.1%,15%,-27% (active),62.9%,14.4%,42.2%
O=C(O)c1ccc(N=CC(=O)c2ccc(-c3ccccc3)cc2)cc1,108%,99.3%,95.8%,93.5%,96.8%,96.2%,,-57.9% (active),99.9%,,90.3%,98.7%,92.6%,101%,110%,102%,119%,88.9%,94.9%,102%
CCNC(=O)Oc1ccc(/C(=C(\C)c2ccc(Cl)cc2)c2ccc(OCCN(CC)CC)cc2)cc1,38.1%,60.1%,66.1%,25.8%,80.4%,71.3%,85.5%,16.4%,7.99% (active),-26.8% (active),-11.4% (active),64.8%,85.9%,40.5%,61.5%,49.2%,53.9%,47.1%,57.3%,
CC(C)(C)N1CCC1CN (configuration not stated),72.1%,90.1%,111%,91.1%,106%,114%,88.5%,,128%,101%,,97.5%,107%,103%,104%,112%,103%,117%,113%,
